Several values for one entry are separate records, joined by “and”; a condition that tells them apart may be missing. Equal entries are not always repeated. The whole screen tested about 5,500 compounds, of which about 2,000 (36%) were called active. Roughly 18% stayed inconclusive and do not appear here. Cut-off read from the data, not from the text of the source: active = normalized growth mostly below about 0.91 (no sharp cut-off); inconclusive = no clear call, values can overlap the other calls; inactive = mostly above about 0.92. The list shows a part of the results.
Assay: chemical genetic growth profiling, strain panel (AID 1159580);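 note: tested at 20 µM; growth read once vehicle control cultures reached saturation at 30 °C; 1 = growth at the plate median or of vehicle wells; lower values mean less growth of the strain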
Settings: S. cerevisiae deletion strains, growth OD

Measured: normalized growth

CC(=O)Nc1ccc(OC(=O)c2ccccc2O)cc1
inactive: locus YAL021C, strain ccr4, stronger effect = lower value 1 | locus YAL026C, strain drs2, stronger effect = lower value 0.949 | locus YAL030W, strain snc1, stronger effect = lower value 0.994 | locus YBL061C, strain skt5, stronger effect = lower value 0.972 | locus YBR171W, strain sec66, stronger effect = lower value 0.992 | locus YBR229C, strain ROT2, stronger effect = lower value 0.98 | locus YBR231C, strain swc5, stronger effect = lower value 0.992 | locus YBR279W, strain paf1, stronger effect = lower value 0.939 | locus YCL029C, strain bik1, stronger effect = lower value 0.954 | locus YCR088W, strain abp1, stronger effect = lower value 0.929 | locus YDL005C, strain med2, stronger effect = lower value 0.996 | locus YDL035C, strain GPR1, stronger effect = lower value 0.911 | locus YDL040C, strain nat1, stronger effect = lower value 0.99 | locus YDL074C, strain BRE1, stronger effect = lower value 0.788 | locus YDL101C, strain DUN1, stronger effect = lower value 0.947 | locus YDL185W, strain tfp1, stronger effect = lower value 0.954 | locus YDL192W, strain arf1, stronger effect = lower value 0.967 | locus YDR001C, strain nth1, stronger effect = lower value 0.959 | locus YDR069C, strain doa4, stronger effect = lower value 0.999 | locus YDR101C, strain arx1, stronger effect = lower value 0.937 | locus YDR137W, strain rgp1, stronger effect = lower value 0.958 | locus YDR162C, strain NBP2, stronger effect = lower value 0.943 | locus YDR297W, strain sur2, stronger effect = lower value 0.977 | locus YDR318W, strain mcm21, stronger effect = lower value 0.93 | locus YDR334W, strain swr1, stronger effect = lower value 0.962 | locus YDR335W, strain msn5, stronger effect = lower value 0.977 | locus YDR388W, stronger effect = lower value 0.944 | locus YEL003W, strain gim4, stronger effect = lower value 0.978 | locus YEL037C, strain rad23, stronger effect = lower value 0.968 | locus YEL061C, strain CIN8 (second series), stronger effect = lower value 0.971 | locus YEL061C, strain CIN8, stronger effect = lower value 0.98 | locus YER015W, strain faa2, stronger effect = lower value 0.934 | locus YER016W, strain bim1, stronger effect = lower value 0.933 | locus YER110C, stronger effect = lower value 0.951 | locus YER111C, strain swi4, stronger effect = lower value 0.991 | locus YER155C, strain BEM2, stronger effect = lower value 0.945 | locus YFR010W, strain ubp6, stronger effect = lower value 0.944 | locus YGL078C, strain dbp3, stronger effect = lower value 0.97 | locus YGL086W, strain mad1, stronger effect = lower value 0.935 | locus YGL167C, strain pmr1, stronger effect = lower value 1.01 | locus YGL173C, strain kem1, stronger effect = lower value 0.959 | locus YGL227W, strain vid30, stronger effect = lower value 0.959 | locus YGL248W, strain PDE1, stronger effect = lower value 0.904 | locus YHR013C, strain ard1, stronger effect = lower value 0.915 | locus YHR027C, strain rpn1, stronger effect = lower value 0.945 | locus YHR030C, strain SLT2, stronger effect = lower value 0.968 and 0.921 | locus YHR079C, strain IRE1 (second series), stronger effect = lower value 0.927 | locus YHR079C, strain IRE1, stronger effect = lower value 0.904 | locus YHR094C, strain hxt1, stronger effect = lower value 0.954 | locus YHR129C, strain ARP1, stronger effect = lower value 0.948 | locus YHR200W, strain rpn10, stronger effect = lower value 0.934 | locus YIL066C, strain RNR3, stronger effect = lower value 0.89 | locus YIL073C, strain SPO22, stronger effect = lower value 0.854 | locus YIL125W, strain kgd1, stronger effect = lower value 0.95 | locus YIR030C, strain dcg1, stronger effect = lower value 0.933 | locus YJL092W, strain hpr5, stronger effect = lower value 0.946 | locus YJL095W, strain BCK1 (second series), stronger effect = lower value 0.96 | locus YJL115W, strain asf1, stronger effect = lower value 0.989 | locus YJL129C, strain trk1, stronger effect = lower value 0.974 | locus YJL134W, strain LCB3, stronger effect = lower value 0.985 | locus YJL154C, strain vps35, stronger effect = lower value 0.985 | locus YJL166W, strain qcr8, stronger effect = lower value 0.952 | locus YJL168C, strain set2, stronger effect = lower value 0.958 | locus YJL187C, strain SWE1 (second series), stronger effect = lower value 0.93 | locus YJL187C, strain SWE1, stronger effect = lower value 0.985
active: locus YBR009C, strain hhf1, stronger effect = lower value 0.862 | locus YBR021W, strain FUR4, stronger effect = lower value 0.807 | locus YBR023C, strain chs3, stronger effect = lower value 0.908 | locus YCL011C, strain gbp2, stronger effect = lower value 0.87 | locus YCL016C, strain dcc1, stronger effect = lower value 0.91 | locus YCL061C, strain MRC1, stronger effect = lower value 0.917 | locus YCL069W, strain vba3, stronger effect = lower value 0.908 | locus YDL134C, strain PPH21, stronger effect = lower value 0.878 | locus YDR159W, strain sac3, stronger effect = lower value 0.842 | locus YDR195W, strain ref2 1.15 [resistant] | locus YDR392W, strain spt3, stronger effect = lower value 0.712 | locus YDR502C, strain sam2, stronger effect = lower value 0.913 | locus YER155C, strain BEM2 (second series), stronger effect = lower value 0.765 | locus YER167W, strain BCK2, stronger effect = lower value 0.873 | locus YGL240W, strain doc1, stronger effect = lower value 0.882 | locus YGL253W, strain hxk2, stronger effect = lower value 0.879 | locus YGR078C, strain PAC10, stronger effect = lower value 0.848 | locus YGR135W, strain pre9, stronger effect = lower value 0.847 | locus YGR252W, strain gcn5, stronger effect = lower value 0.608 | locus YHR142W, strain chs7, stronger effect = lower value 0.803 | locus YJL164C, strain tpk1, stronger effect = lower value 0.897 | locus YJR043C, strain POL32, stronger effect = lower value 0.754
0.738 (active) and 0.924 (inactive): locus YJL095W, strain BCK1, stronger effect = lower value

Source: PubChem BioAssay AID1159580 (chemical genetic matrix, 2015)
